Experimental data as given in PubChem BioAssay AID651815 (National Center for Advancing Translational Sciences (NCATS), 2012).
Hit rate of the full screen: of about 2,100 compounds, about 1,100 (52%) were called active. Roughly 29% stayed inconclusive and do not appear here. So high a share suggests a set chosen from earlier hits. This is one part of the list. A number with no mark means an inactive call. The call rests on the fitted dose curve; in most records, active means well fitted inhibition curve with a large enough effect; inconclusive means small, poorly fitted or top-dose-only effect; inactive means no such curve, though single readings can be large or run the other way.
Further: nearly all actives have a fitted effect of over 65% in size.
On the % scale 0 is the no-effect control and ±100 the full control effect; potency means the concentration at half of the fitted maximal effect.

The compounds below were run against DNA dC->dU-editing enzyme APOBEC-3F (Homo sapiens) (UniProt Q8IUX4) (assay: qHTS for inhibitors of Vif-A3F interactions: Cherry picks counterscreen). Conditions: HeLa A3F-eYFP/Vif cells, eYFP fluorescence, 24 h; series mostly up to 46.1 µM; activity, negative = inhibitor: at the top concentration.
DNA dC->dU-editing enzyme APOBEC-3F (Homo sapiens), sequence (Q8IUX4 whole entry, looked up): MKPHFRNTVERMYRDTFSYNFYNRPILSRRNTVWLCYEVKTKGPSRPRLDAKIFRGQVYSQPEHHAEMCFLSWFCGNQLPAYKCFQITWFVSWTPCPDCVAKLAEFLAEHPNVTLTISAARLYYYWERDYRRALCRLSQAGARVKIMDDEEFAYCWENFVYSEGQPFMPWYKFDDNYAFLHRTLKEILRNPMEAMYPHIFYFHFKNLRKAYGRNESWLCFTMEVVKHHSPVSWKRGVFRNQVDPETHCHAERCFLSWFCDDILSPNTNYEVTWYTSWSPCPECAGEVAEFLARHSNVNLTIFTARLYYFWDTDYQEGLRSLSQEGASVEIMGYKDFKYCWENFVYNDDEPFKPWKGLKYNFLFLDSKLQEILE
In short: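 HeLa cells stably expressing A3F-eYFP and Vif, cultured overnight, then treated 24 h at 37 degrees C with compounds at several concentrations; yellow fluorescence (488 nm Ex/500-530 nm Em) imaged on Acumen; MG132 positive control.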
In the case of `N#CC(C(=O)NCc1ccccc1)c1nc2ccccc2nc1N1CCCC1` (configuration not stated), the Potency is reported as 3.66 µM (active). For `Clc1ccccc1C1CC(c2ccccc2)=Nc2ccccc2N1` (configuration not stated), the “activity, negative = inhibitor” value was 2.47%. For `CCc1ccc(C(=O)/C=C/c2ccc([N+](=O)[O-])o2)cc1`, the Potency was 15.8 µM (active). With `O=C(CN1c2cccc3cccc(c23)S1(=O)=O)Nc1ccc(S(=O)(=O)N2CCOCC2)cc1` the “activity, negative = inhibitor” value was 0.571%. With `NC(=O)c1ccc(NC(=O)C#Cc2ccccc2)cc1` the “activity, negative = inhibitor” value was -24.9% [at 36.9 µM]. With `Cn1cccc1/C=C1\CC(C(C)(C)C)C/C(=C\c2cccn2C)C1=O` (configuration not stated) the Potency was 1.3 µM (active). For `Cc1ccc(NC(=O)c2ccc([N+](=O)[O-])s2)cc1S(=O)(=O)N1CCOCC1`, the “activity, negative = inhibitor” value was -22.5% [at 36.9 µM]. For `N#Cc1cc2ccccc2nc1SCc1ccccn1`, the Potency was 16.4 µM (active). `O=C(NCCc1ccccc1Cl)c1ccc(Cn2c(=O)c3cccn3c3cccnc32)cc1` was tested, and the Potency was 18.4 µM (active). `O=C(NCc1ccccc1Cl)c1cccc2c1C(=O)c1ccc(-c3ccc(OC(F)(F)F)cc3)cc1S2(=O)=O` was tested, and the Potency was 16.4 µM (active). For `Cc1nc2c3cc(F)ccc3n(Cc3ccccc3)c2s1`, the Potency was 6.27 µM (active). In the case of `Cc1ccc(CNC(=O)Cc2ccc(-n3cccc3)cc2)cc1`, the Potency is reported as 3.53 µM (active). With `COc1ccc(S(=O)(=O)Nc2cccc(-c3ccc4nncn4n3)c2)cc1F` the Potency was 1.98 µM (active). With `O=c1[nH]c2ccccc2nc1/C=C(\O)c1cccs1` the Potency was 16.4 µM (active). For `COc1ccc(CN2C(=O)C(C)Nc3ncnc(N4CCc5ccccc5C4)c32)cc1` (configuration not stated), the Potency was 2.8 µM (active). For `CN1C2CCC1/C(=C/c1cccn1C)C(=O)/C2=C\c1cccn1C`, the Potency was 18.4 µM (active). For `Cc1cc(C)c2cc3c(N)c(C(=O)Nc4c(C)[nH]c(=O)[nH]c4=O)sc3nc2c1`, the Potency was 18.4 µM (active). `NC(=O)CSc1nc2c(sc3ccccc32)c(=O)n1CCCC(=O)NCC1CCCO1` (configuration not stated) was tested, and the “activity, negative = inhibitor” value was -9.59%. With `CN(C)c1ccc(/C=C/C(=O)c2c(O)c3ccccc3oc2=O)cc1` the Potency was 4.11 µM (active). For `O=C(c1ccc(CS(=O)c2ccccc2Cl)o1)N1CCN(c2ccccc2F)CC1` (configuration not stated), the Potency was 1.84 µM (active). In the case of `CCN(CC)C(=O)c1ccc(/C=C/c2c[nH]c3ccccc23)[n+](C)c1`, the Potency is reported as 16.4 µM (active). In the case of `COc1ccccc1OCC(=O)N/N=C/C=C/c1ccc([N+](=O)[O-])o1`, the Potency is reported as 16.4 µM (active). In the case of `Cc1[nH]c2ccccc2c1/C=C/c1ccc2ccccc2n1`, the Potency is reported as 18.4 µM (active). In the case of `COc1ccccc1N=C(C)C1=C(O)CC(c2ccccc2)CC1=O` (configuration not stated), the Potency is reported as 0.994 µM (active). With `COc1cccc(NC(=O)c2sc3nc(C)c(C(=O)Nc4ccc(C)cc4C)c(-c4ccco4)c3c2N)c1` the “activity, negative = inhibitor” value was -1.31%. For `COc1cccc(C(=O)N/N=C/C(Br)=C/c2ccccc2)c1`, the Potency was 2.8 µM (active). For `COc1cc(/C=C2\SC(=S)N(NC(=O)c3ccccc3OC)C2=O)ccc1O`, the “activity, negative = inhibitor” value was -11.7%. With `O=C(NCc1cccs1)C1CCN(c2ccc(S(=O)(=O)N3CCOCC3)cc2Cl)CC1` the Potency was 2.8 µM (active). In the case of `CCOc1ccc(S(=O)(=O)N(CC(=O)N/N=C/c2ccc(-c3ccc([N+](=O)[O-])cc3)o2)c2ccccc2)cc1`, the Potency is reported as 3.53 µM (active). For `CN(C)c1ccc(/C=C/c2ccncc2)cc1`, the Potency was 9.2 µM (active). For `CC(/C=N/NC(=O)c1cccc(F)c1)=C\c1ccccc1`, the Potency was 12.5 µM (active). For `O=C(N/N=C/c1c(O)n(-c2ccc(Cl)cn2)c(=O)c2ccccc12)c1ccncc1`, the “activity, negative = inhibitor” value was -29.3%. `CCCCN1C(=O)/C(=C/C=C2/CC(C)(C)CN2C)SC1=S` was tested, and the “activity, negative = inhibitor” value was 21.9% [at 36.9 µM]. For `Cc1ccc2nc(/C(C#N)=C/c3ccc(-c4ccccc4C(=O)O)o3)[nH]c2c1`, the Potency was 4.61 µM (active). In the case of `COc1cc(/C=C2\C(=N)N3N=C(S(C)(=O)=O)SC3=NC2=O)ccc1OC(=O)c1ccco1`, the “activity, negative = inhibitor” value is reported as 29.8%. `FC(F)(F)c1ccccc1NC(=S)NN=C1CCCCCC1` was tested, and the “activity, negative = inhibitor” value was 5.84%. In the case of `CCOC(=O)Cc1ccc(Nc2nc3cc(-c4sccc4C)sc3c(=O)n2C)cc1`, the Potency is reported as 3.96 µM (active). For `COc1cccc(NC(=O)c2oc3ccc(S(=O)(=O)N4CCC5(CC4)OCCO5)cc3c2C)c1`, the Potency was 13 µM (active). With `Nc1nonc1-c1nc2ccccc2n1Cc1ccc(F)cc1` the Potency was 8.86 µM (active). In the case of `O=C(NC1CCCCC1)c1cccc2c1C(=O)c1ccc(N3CCC(Cc4ccccc4)CC3)cc1S2(=O)=O`, the Potency is reported as 15.8 µM (active). In the case of `Cc1cccc2cc3c(N)c(C(=O)N4CCc5ccccc54)sc3nc12`, the Potency is reported as 6.51 µM (active). In the case of `FC(F)(Cl)c1nnc2ccc(Cl)nn12`, the Potency is reported as 6.27 µM (active). With `CN(C)S(=O)(=O)c1ccc2c(c1)/C(=C/c1cc3c([nH]1)CCCC3)C(=O)N2` the Potency was 2.23 µM (active). In the case of `Cc1ccc(/C=C2/NC(=O)N(Cc3ccccc3F)C2=O)s1`, the Potency is reported as 4.11 µM (active). For `CCOC(=O)c1ccc(NC(=O)CSc2nc(-c3cccs3)cc(C(F)(F)F)c2C#N)cc1`, the Potency was 16.4 µM (active). With `CC(NC(=S)Nc1cccc(C(F)(F)F)c1)C(C)(C)C` (configuration not stated) the “activity, negative = inhibitor” value was -9.15%. For `CCN(c1ccc(NC(=O)CCc2nc3sc4c(c3c(=O)[nH]2)CCCC4)cc1)C(C)C`, the “activity, negative = inhibitor” value was -28.5%. In the case of `Cc1[nH]c2ccccc2c1/C=C/C(=O)c1ccccc1`, the Potency is reported as 23.1 µM (active). With `O=C1NC(=Nc2ccccc2Cl)S/C1=C\c1cc([N+](=O)[O-])ccc1O` the “activity, negative = inhibitor” value was -9.23% [at 36.9 µM]. In the case of `CN(C)c1ccc(/C=N/NC(=O)c2ccccc2Cl)cc1`, the Potency is reported as 3.53 µM (active). `CCOc1ccc(NC(=O)N2CC=C(c3c[nH]c4ccccc34)CC2)cc1` was tested, and the Potency was 2.59 µM (active). `Cc1ccc2nccc(/C=C/c3ccc(N(C)C)cc3)c2c1` was tested, and the Potency was 9.2 µM (active). For `O=Cc1s/c(=N\S(=O)(=O)c2ccccc2)n(CCCCl)c1Cl`, the Potency was 5.8 µM (active). With `Cn1c(=S)c2[nH]c(SCCN3CCCC3)nc2n(C)c1=O` the “activity, negative = inhibitor” value was 5.61%. In the case of `COC(=O)c1c(-c2ccccc2Cl)noc1/C=C/N(C)C`, the “activity, negative = inhibitor” value is reported as 10.2% [at 36.9 µM]. With `CCCN1C=CC(=CC=C(C#N)C#N)C=C1` the Potency was 17.7 µM (active). In the case of `Cc1ccc2[nH]c(C(=O)NN=C3CCCCC3)c(-c3ccccc3)c2c1`, the “activity, negative = inhibitor” value is reported as -6.62% [at 36.9 µM]. `CCOc1ccc(S(=O)(=O)NCc2ccccn2)cc1NC(=O)c1ccccc1` was tested, and the Potency was 3.14 µM (active). `CCCN1C(=O)/C(=C\C=C2\N(CC)c3ccccc3C2(C)C)SC1=S` was tested, and the Potency was 2.59 µM (active). In the case of `COc1cc(OC)c(/C=C/c2ccnc3ccccc23)c(OC)c1`, the Potency is reported as 5.8 µM (active). In the case of `Cn1ccnc1Sc1nc2ccccc2nc1NS(=O)(=O)c1ccccc1`, the Potency is reported as 16.4 µM (active). With `O=C(Nc1ccc([N+](=O)[O-])cc1)C(Cc1ccccc1)N1C(=O)c2cccc3cccc(c23)C1=O` (configuration not stated) the Potency was 15.8 µM (active). For `Cn1cc(/C=C2\SC(=S)N(NC(=O)c3cccc(Cl)c3)C2=O)c2ccccc21`, the Potency was 16.4 µM (active). With `O=C1S/C(=C/c2ccc(N3CCOCC3)o2)C(=O)N1Cc1ccc(F)cc1` the Potency was 5.59 µM (active). `COc1ccc(N=Cc2c(O)n(-c3cccc(C)n3)c(=O)c3ccccc23)c(OC)c1` was tested, and the Potency was 23.1 µM (active). For `C/C(=N\NC(=S)NC(C)C)c1ccc(C(C)(C)C)cc1`, the “activity, negative = inhibitor” value was -3.08%. In the case of `CCc1ccc2nc(N(CCCN(C)C)C(=O)c3ccc(S(=O)(=O)N(C)C4CCCCC4)cc3)sc2c1`, the “activity, negative = inhibitor” value is reported as 9.09% [at 36.9 µM]. `COc1ccc2c(C)cc(SCC#N)nc2c1` was tested, and the Potency was 16.4 µM (active). `CCCOc1ccc(C(=O)Nc2cccc(NC(=O)c3ccc(Cl)cc3Cl)c2)cc1` was tested, and the Potency was 20.6 µM (active). With `COc1cccc(-c2ccc3c(N)c(C(=O)c4ccc(Cl)cc4)sc3n2)c1` the Potency was 16.4 µM (active). In the case of `O=S(=O)(Nc1nc2ccccc2nc1N1CCN(c2ccccc2)CC1)c1ccc(F)cc1`, the Potency is reported as 18.4 µM (active). With `O=C(Nc1ccc(Oc2ccc(NC(=O)Nc3ccccc3Cl)cc2)cc1)Nc1ccccc1Cl` the Potency was 18.4 µM (active). `CN(/N=C/c1ccc(N(C)C)cc1)C1=NS(=O)(=O)c2ccccc21` was tested, and the Potency was 11.2 µM (active). `COc1cc2ccccc2cc1C(=O)N/N=C/c1cccs1` was tested, and the Potency was 1.77 µM (active). For `CC1CCN(C(=O)C(C)Sc2nc(-c3ccccc3)cc(C(F)(F)F)n2)CC1` (configuration not stated), the “activity, negative = inhibitor” value was -2.71%. `CC(C)CCNC(=O)c1ccc2c(c1)NC(=O)C(CS(=O)(=O)Cc1cccc(Br)c1)N2` (configuration not stated) was tested, and the “activity, negative = inhibitor” value was -23.1%. For `CC(=O)Nc1ccc(Nc2c3c4c(cccc4n(C)c2=O)C(=O)c2ccccc2-3)cc1`, the “activity, negative = inhibitor” value was -11.4%. With `Cc1ccc(N=C2NC(=O)/C(=C/c3cccn3C)S2)cc1` the Potency was 15.8 µM (active). In the case of `CCc1ccc(-c2cc(C(F)(F)F)n3nc(C(=O)Nc4cnn(Cc5ccc(C)cc5)c4)cc3n2)s1`, the Potency is reported as 16.4 µM (active). `Cc1c2ccccc2nc2c(F)c(NC(C)C)c(F)c(F)c12` was tested, and the Potency was 6.51 µM (active). For `COCCCNC(=S)N/N=C/c1cccc(OC)c1O`, the “activity, negative = inhibitor” value was -2.88%. In the case of `CCCN1CCc2c(sc(NC(=S)NC(=O)c3ccccc3)c2C#N)C1`, the Potency is reported as 16.4 µM (active). With `COc1ccc2[nH]c(C(=O)N/N=C/c3ccc(OC)c(O)c3)cc2c1` the Potency was 3.14 µM (active). With `CCC(=C/c1sc2ccc3ccccc3c2[n+]1C)/C=C1\Sc2ccc3ccccc3c2N1C` the “activity, negative = inhibitor” value was -5.46%. For `O=C1/C(=C\c2ccc(O)cc2)SC(=S)N1Cc1ccccc1`, the “activity, negative = inhibitor” value was 27.8%. With `CC(=O)Nc1ccc(S(=O)(=O)N2CCSc3ccccc32)cc1` the Potency was 2.5 µM (active). For `COc1cc2c3nnc(-c4ccc(F)cc4)c-3cn(Cc3ccccc3F)c2cc1OC`, the Potency was 16.4 µM (active). In the case of `N#C/C(=C\c1cccnc1)c1nc2ccccc2[nH]1`, the Potency is reported as 14 µM (active). With `CCN(CC)c1ccc(/C=C/c2cc(-c3ccccc3)c3ccccc3n2)cc1` the Potency was 7.04 µM (active). In the case of `CCOc1ccc(N(C)c2ccc(/C=C3/SC(=S)NC3=O)cc2)cc1`, the Potency is reported as 15.8 µM (active). With `CCOc1ccccc1N1CC(c2nc3ccccc3n2Cc2c(C)cc(C)cc2C)CC1=O` (configuration not stated) the “activity, negative = inhibitor” value was -29.7%. `Nc1c(C(=O)c2ccccc2)sc2snc(SCC(=O)c3ccccc3)c12` was tested, and the Potency was 15.8 µM (active). `CC(C)NC(=S)N/N=C/c1sc(N2CCCCC2)nc1-c1cccs1` was tested, and the “activity, negative = inhibitor” value was -29.2%. In the case of `Cc1ccc(/C=N/NC(=O)c2cc(-c3ccccc3)nc3ccccc23)o1`, the Potency is reported as 14 µM (active). For `CCOc1ccc(CNC(=O)c2ccccc2NC(=O)c2nsc3ccccc23)cc1`, the Potency was 16.4 µM (active). `Cc1coc(NC(=O)CSc2nc(-c3ccncc3)cc(C(F)(F)F)c2C#N)n1` was tested, and the Potency was 7.31 µM (active). With `CN(C)c1ccc(/C=C/c2ccnc3cc(Cl)ccc23)cc1` the Potency was 2.91 µM (active).
